High-throughput results as filed in PubChem.
Hits are enriched below; roughly 17% of the tested compounds scored in any of these assays.
HT1080 IDH1KD tx: qHTS for induction of synthetic lethality in tumor cells producing 2HG: qHTS for the HT-1080-IDH1KD cell line; Potency, µM (doses to about 46.1 µM), hits mostly cytotoxic; HT-1080 IDH1 knockdown viability, ATP luminescence, 48 h; hit rate 2% among 360,000
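After a 2 h attachment period, IDH1KD HT-1080 cells took pin-transferred compound for 48 h at 37 °C; ATP-based luminescence after 10 min room-temperature reagent incubation reported viability.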
HT1080-NT tox: qHTS for induction of synthetic lethality in tumor cells producing 2HG: qHTS for the HT-1080-NT fibrosarcoma cell line. HT-1080-NT fibrosarcoma viability, CellTiter-Glo ATP luminescence, 48 h. hit rate 1.6% among 360,000. Potency, µM (series often up to 46.1 µM), hits mostly cytotoxic;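 also: NT is the 2HG producing partner of a matched IDH1 knockdown line; nearly all actives have a fitted effect of over 55% in size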
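Compounds were tested in concentration-response format on HT-1080-NT cells for 48 hours at 37 degrees C. Cell viability came from CellTiter-Glo luminescence; curves were classified by r2, response magnitude and activity.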
TDP1 cell noCPT: qHTS for Inhibitors of human tyrosyl-DNA phosphodiesterase 1 (TDP1): qHTS in cells in absence of CPT; DT40 Tdp1-/- hTDP1 cells, no CPT, ATP luminescence, 48 h; hit rate 15% among 420,000; Potency, µM (series often up to 46.2 µM), most hits filed as inhibitors; also: nearly all actives have a fitted effect of over 55% in size
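DT40 Tdp1-/-;hTDP1 cells, no CPT (DMSO vehicle only), 400 cells/well; compounds pin-transferred; ≥48 hr, 37 °C; CellTiter-Glo 30 min RT dark, luminescence read.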
TGFb inhibitor: qHTS for Inhibitors of TGF-b | HepG2 CAGA-GFP TGF-b/SMAD3 reporter, GFP fluorescence, 18 h; TGF-beta stimulated, 500 pg/mL final | Potency, µM (titrated, usually from 46.1 µM), usual class: inhibitors | hit rate 1.2% among 410,000 | AID 588855, 2011; also: nearly all actives have a fitted effect of over 65% in size
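TGF-beta reporter screen: HEPG2 CAGA-GFP, 1% FBS, 500 pg/mL TGF-beta final, 18 h; per-cell GFP summed per well; curves fitted and categorized by class.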
DT40 TDP1 CPT: qHTS for Inhibitors of human tyrosyl-DNA phosphodiesterase 1 (TDP1): qHTS in cells in presence of CPT. hit rate 12% among 420,000. chicken DT40 Tdp1-/-;hTDP1 cells + 20 nM CPT, ATP luminescence, 48 h. Potency, µM (highest dose often 46.2 µM), actives largely listed as inhibitors; also: nearly all actives have a fitted effect of over 55% in size
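Chicken DT40 Tdp1-/- cells complemented with human TDP1, 400 cells/well, exposed to compounds plus 20 nM camptothecin for at least 48 h at 37 C; viability read as ATP content by CellTiter-Glo luminescence.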
HepG2 tox: qHTS for Inhibitors of TGF-b: Cytotox Counterscreen | Potency, µM (titrated, usually from 46.1 µM), actives largely listed as cytotoxic | AID 588856, 2011 | HepG2 CAGA-GFP viability, ATP luminescence, 18 h | hit rate 0.76% among 410,000
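CellTiter-Glo luminescence gave cytotoxicity after 18 hours at 37 degrees C. The cells were HepG2 CAGA-GFP in 1% FBS DMEM, stimulated with 500 pg/mL TGF-beta after compound addition. %Activity was normalised to no-cell wells (complete cell-killing) and DMSO (no toxicity), and curves were fitted and classified.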
Large screens that a line does not name were inactive. Calls follow the shape of the dose curve; as a rule, active = well fitted curve in the direction sought with a large enough effect; inconclusive = small, poorly fitted or top-dose-only effect, or another doubt; inactive = no such curve, though single readings can be large; an effect the other way counts as inactive or inconclusive.

COc1ccc(CNc2ncnc3sccc23)cc1OC	HT1080-NT tox inconclusive, TDP1 cell noCPT 7.31µM, DT40 TDP1 CPT 8.2µM
Cc1ccc(C)c(N2CCN(c3nc4ccc(C)cc4nc3-n3nc(C)cc3C)CC2)c1	none (no result: HT1080 IDH1KD tx, HT1080-NT tox)
COC(=O)[C@@H]1C[C@@H](NC(=O)c2ccc(C(F)(F)F)cc2)CN1Cc1cccc(O)c1	none (no result: HT1080 IDH1KD tx, HT1080-NT tox, TGFb inhibitor, HepG2 tox)
CC1CN(C(=O)COc2ccc3c(-c4ccccc4)cc(=O)oc3c2)CC(C)O1 (stereo unspecified)	none
Cc1ccc(C(=O)O)cc1N1C(=O)c2cccc3c([N+](=O)[O-])ccc(c23)C1=O	HT1080 IDH1KD tx inconclusive, HT1080-NT tox 16µM, TDP1 cell noCPT 6.5µM, TGFb inhibitor inconclusive, DT40 TDP1 CPT 6.5µM
O=C(CN1C(=O)COc2ccccc21)NCCCN1CCCCC1	none
COc1cccc(OCCn2cc(C(C)=O)c3ccccc32)c1	HT1080 IDH1KD tx inconclusive, HT1080-NT tox inconclusive, TDP1 cell noCPT 18µM, DT40 TDP1 CPT 12µM
Cc1cccc(C)c1NC(=O)C(c1ccccc1)N1CCN(C/C=C/c2ccccc2)CC1 (stereo unspecified)	TDP1 cell noCPT inconclusive, TGFb inhibitor inconclusive, DT40 TDP1 CPT 18µM
Cc1ccc(NC2=C/C(=N/S(=O)(=O)c3cccs3)c3ccccc3C2=O)cc1C	TDP1 cell noCPT 7.3µM, DT40 TDP1 CPT inconclusive
O=C(N/N=C/c1ccccc1)c1c(O)c2ccccc2[nH]c1=O	TDP1 cell noCPT 12µM, DT40 TDP1 CPT 9.2µM
Cc1csc(C(C)N(C)C(=O)c2cnn(-c3nccc(-c4cc(C)sc4C)n3)c2C)n1 (stereo unspecified)	TDP1 cell noCPT inconclusive (no result: HT1080 IDH1KD tx, HT1080-NT tox, TGFb inhibitor, HepG2 tox)
O=C(NCCCN1CCOCC1)c1ccc(Sc2ccc(Br)cc2)c([N+](=O)[O-])c1	TDP1 cell noCPT 10.3µM, DT40 TDP1 CPT 6.51µM
Fc1ccc(/C=N/c2c(-c3ccc(F)cc3)nc3n2CCS3)cc1	none
O=C(NCc1cccc(C(F)(F)F)c1)C1CC(c2c(Cl)cccc2Cl)=NO1 (stereo unspecified)	HT1080 IDH1KD tx inconclusive, HT1080-NT tox inconclusive, TDP1 cell noCPT 16µM, TGFb inhibitor inconclusive, DT40 TDP1 CPT 16µM
CCCNC(=O)c1cc2cc([N+](=O)[O-])ccc2s1	none
Cc1cc2c(cc1C)N[C@]1(C[C@H]3CCCC(=O)N4CC[C@@H](C1)[C@@H]34)C(=NC1CCCCC1)N2	TGFb inhibitor inconclusive (no result: HT1080 IDH1KD tx, HT1080-NT tox)
Cc1cc(Cl)ccc1NC(=O)C(=O)NCc1ccco1	none (no result: HT1080 IDH1KD tx, HT1080-NT tox)
CC[N+]1(C)CCC(O)(c2ccc(OC)cc2)C(C(=O)c2ccc(OC)cc2)C1 (stereo unspecified)	HT1080 IDH1KD tx 4.6µM, HT1080-NT tox inconclusive, TDP1 cell noCPT 0.92µM, TGFb inhibitor inconclusive, DT40 TDP1 CPT 0.65µM
C[C@@H]1CNC(=O)c2c(C(=O)N[C@H](C)c3ccccc3)ncn21	none
Cc1ccc(S(=O)(=O)N2CCC(C(=O)N3CCCC(C(F)(F)F)C3)CC2)cc1C (stereo unspecified)	DT40 TDP1 CPT inconclusive
CCn1c(=O)c2cc(C(=O)NCc3ccc(F)cc3Cl)sc2c2ccccc21	none (no result: HT1080 IDH1KD tx, HT1080-NT tox)
COc1cc(NC(=S)NCCC(c2ccccc2)c2ccccc2)cc(OC)c1	HT1080 IDH1KD tx inconclusive, TDP1 cell noCPT 18µM, TGFb inhibitor inconclusive, DT40 TDP1 CPT inconclusive
CCc1ccc(-n2c(=O)c3c4c(sc3n(CC(=O)NCCCOC)c2=O)CCC4)cc1	TDP1 cell noCPT inconclusive, DT40 TDP1 CPT inconclusive (no result: HT1080 IDH1KD tx, HT1080-NT tox)
CC(C)CN(C(=O)CCC(=O)OCc1ccc(Cl)cc1Cl)c1c(N)n(CC(C)C)c(=O)[nH]c1=O	TDP1 cell noCPT inconclusive, DT40 TDP1 CPT inconclusive
COc1ccc(-c2nc(O)c3cnccn23)cc1	TDP1 cell noCPT inconclusive
O=C(Nc1nnc(-c2ccncc2)o1)c1ccc2ccccc2c1	TDP1 cell noCPT 7.3µM, DT40 TDP1 CPT 8.2µM
CC(=O)N1CCc2c(sc(NC(=O)C3CCCCC3)c2C(N)=O)C1	TGFb inhibitor inconclusive
Cc1cc[n+](CC2OCc3ccccc3CO2)cc1	HT1080-NT tox inconclusive, TDP1 cell noCPT 18µM, DT40 TDP1 CPT inconclusive
CC(C)(C)OC(=O)N1CCC(CC2CC(c3cccc(Br)c3)=NO2)(C(=O)NCC2CCCCC2)CC1 (stereo unspecified)	TDP1 cell noCPT 16.4µM, TGFb inhibitor inconclusive, DT40 TDP1 CPT inconclusive
CCCCC1=CC2=CC(=O)C(C)(OC(=O)CC)C(=O)C2=CN1CCc1c[nH]c2ccccc12 (stereo unspecified)	TDP1 cell noCPT 16µM, DT40 TDP1 CPT inconclusive
O=C(Nc1nccs1)c1cccc(N2C(=O)c3cccc4c([N+](=O)[O-])ccc(c34)C2=O)c1	HT1080 IDH1KD tx 16µM, HT1080-NT tox 21µM, TDP1 cell noCPT 3.7µM, DT40 TDP1 CPT 5.2µM
CC1C(=O)N(Cc2cn(CCC3OCCO3)nn2)CCS(=O)(=O)N1Cc1ccc(-c2ccccc2)cc1 (stereo unspecified)	TDP1 cell noCPT inconclusive
CCN(c1ccccc1)S(=O)(=O)c1ccc(Cl)nc1	TDP1 cell noCPT inconclusive
Cc1cccc(C)c1NC(=O)C(c1ccc([N+](=O)[O-])cc1)N(C)C(=O)c1ccccn1 (stereo unspecified)	TDP1 cell noCPT 3.26µM, DT40 TDP1 CPT 6.51µM
N#Cc1ccccc1OCC(=O)NCC(c1cccs1)N1CCOCC1 (stereo unspecified)	none
O=C(Nc1cccc(C(F)(F)F)c1)c1cccnc1	none
COc1cccc(CN2CCN(Cc3ccc4c(NC(C)=O)cccc4n3)CC2CCO)c1 (stereo unspecified)	none
CC(=O)Oc1cccc(N2C(=O)c3cccc4c([N+](=O)[O-])ccc(c34)C2=O)c1	TDP1 cell noCPT 2.9µM, DT40 TDP1 CPT 2.3µM
COc1ccc(NC(=O)CN(C)C(=O)/C=C/c2ccc(OCc3ccccc3)cc2)cc1	HT1080 IDH1KD tx inconclusive, TDP1 cell noCPT inconclusive
Cc1cc(C)cc(OCc2cc(=O)n3c4c(sc3n2)CCCC4)c1	none (no result: HT1080 IDH1KD tx, HT1080-NT tox)
Cc1ccc(C(=O)CCNc2ccc(F)c(Cl)c2)o1	TDP1 cell noCPT 16µM, TGFb inhibitor inconclusive, DT40 TDP1 CPT 16µM
